Assay [1] in a line: optical density shifts of acrAB sulA E. coli – strain DRC41, OD650, 48 h, E. coli filamentation inducer project, primary screen (AID 1152).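 Also: E. coli MC1000 strain DRC41 lacking acrAB efflux pump and sulA.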 To be noted: higher = more signal, called active from +8 up or from −8 down.
Assay [2] in a line: probe aLefty1 binding on compound microarray – biochemical, small-molecule microarray, 635/667 nm fluorescence, primary screen (AID 1153).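 Also: score merges spot fluorescence with signal-to-noise ratio from the scanned slide images.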 To be noted: higher = more signal.
Assay [3] can be described thus: plasmodial surface anion channel blockers, osmotic lysis – cell-based, P. falciparum Indochina, OD700, 1 h, primary screen (AID 1154). The following applies: P. falciparum Indochina infected RBC osmotic lysis, higher = more signal, called active from +8 up or from −8 down.
A short description of assay [4]: plasmodial surface anion channel blockers, osmotic lysis – cell-based, P. falciparum Indochina, OD700, 2 h, primary screen (AID 1155).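 Also: lysis reports solute entry through the parasite surface anion channel PSAC.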 To be noted: P. falciparum Indochina infected erythrocytes, higher = more signal, called active from +8 up or from −8 down.
A short description of assay [5]: changes in parasitized red cell lysis, either direction – P. falciparum Indochina, OD700, 3 h, PSAC antagonist project, primary screen (AID 1156). The following applies: P. falciparum-infected erythrocytes, osmotic lysis, higher = more signal, called active from +8 up or from −8 down.
The nature of assay [6]: plasmodial surface anion channel blockers, osmotic lysis – cell-based, P. falciparum Indochina, OD700, 18 h, primary screen (AID 1157). The following applies: P. falciparum Indochina infected erythrocytes, osmotic lysis OD700, 18 h; higher = more signal, called active from +8 up or from −8 down.
A short description of assay [7]: S6 kinase pathway phospho-S6 level changes – cell-based, A549, cytoblot, luminescence, serum-stimulated, primary screen (AID 1158).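 Also: serum-stimulated A549 lung adenocarcinoma cells; signal is phosphorylated S6 detected by cytoblot immunostaining with HRP secondary.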 To be noted: 5 h, higher = more signal.
In assay [8] the target is NADPH oxidase 2 (Homo sapiens) (UniProt P04839). As to the kind of experiment: compounds shifting NOX2 Amplex Red fluorescence – cell-based, HEK293-NOX2, PMA-stimulated, NOX inhibitor project, primary screen (AID 1159). Also: test concentration not given here. To be noted: 45 min, higher = more signal, called active from +8 up or from −8 down.
NADPH oxidase 2 (Homo sapiens), sequence (P04839 whole entry, looked up): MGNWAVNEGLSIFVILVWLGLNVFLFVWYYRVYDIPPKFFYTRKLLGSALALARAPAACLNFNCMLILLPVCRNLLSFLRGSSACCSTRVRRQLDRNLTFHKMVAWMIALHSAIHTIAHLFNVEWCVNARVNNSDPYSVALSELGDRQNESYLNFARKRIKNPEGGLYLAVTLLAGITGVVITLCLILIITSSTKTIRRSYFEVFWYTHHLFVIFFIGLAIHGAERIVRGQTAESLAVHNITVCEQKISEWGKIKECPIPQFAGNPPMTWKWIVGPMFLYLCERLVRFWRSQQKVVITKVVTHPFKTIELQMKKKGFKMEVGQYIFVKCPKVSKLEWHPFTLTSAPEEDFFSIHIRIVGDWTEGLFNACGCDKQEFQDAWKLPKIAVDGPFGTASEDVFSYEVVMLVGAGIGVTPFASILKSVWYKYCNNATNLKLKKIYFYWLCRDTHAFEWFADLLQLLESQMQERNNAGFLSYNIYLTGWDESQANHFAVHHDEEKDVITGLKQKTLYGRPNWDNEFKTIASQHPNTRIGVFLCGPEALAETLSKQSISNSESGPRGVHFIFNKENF
Assay [9] deals with NADPH oxidase 4 (Homo sapiens) (UniProt Q9NPH5). The experiment in a line: compounds shifting NOX4 Amplex Red fluorescence – cell-based, HEK293-NOX4, tetracycline-induced, NOX inhibitor project, primary screen (AID 1160). To be noted: HEK293-NOX4, Amplex Red H2O2 fluorescence, 45 min; higher = more signal, called active from +8 up or from −8 down.
NADPH oxidase 4 (Homo sapiens), sequence (Q9NPH5 whole entry, looked up): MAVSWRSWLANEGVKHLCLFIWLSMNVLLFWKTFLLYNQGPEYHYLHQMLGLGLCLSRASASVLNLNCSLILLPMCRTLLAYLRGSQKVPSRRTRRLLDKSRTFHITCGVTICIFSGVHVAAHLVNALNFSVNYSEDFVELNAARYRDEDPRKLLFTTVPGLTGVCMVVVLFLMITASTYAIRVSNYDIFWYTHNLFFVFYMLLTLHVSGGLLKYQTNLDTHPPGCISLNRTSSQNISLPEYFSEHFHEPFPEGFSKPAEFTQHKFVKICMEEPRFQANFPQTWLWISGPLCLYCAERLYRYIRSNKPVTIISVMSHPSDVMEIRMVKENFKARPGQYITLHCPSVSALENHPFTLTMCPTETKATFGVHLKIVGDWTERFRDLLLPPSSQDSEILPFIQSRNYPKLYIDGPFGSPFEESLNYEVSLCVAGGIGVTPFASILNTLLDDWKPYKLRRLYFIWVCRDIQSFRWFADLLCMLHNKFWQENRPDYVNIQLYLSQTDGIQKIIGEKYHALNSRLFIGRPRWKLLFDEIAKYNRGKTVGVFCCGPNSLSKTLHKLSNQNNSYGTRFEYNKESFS
Assay [10] addresses NADPH oxidase 5 (Homo sapiens) (UniProt Q96PH1). As to the kind of experiment: compounds shifting NOX5 Amplex Red fluorescence – cell-based, HEK293-NOX5, NOX inhibitor project, primary screen (AID 1161). To be noted: HEK293-NOX5, ionomycin, 45 min, higher = more signal.
Assay [11] is described as follows: compound effects on lung adenocarcinoma cell viability – A549, calcein-AM fluorescence, 48 h, basal, profiling panel (AID 1162). Also: test concentration not given here. To be noted: higher = more signal.
A short description of assay [12]: compound effects on differentiated 3T3-L1 adipocyte viability – cell-based, 3T3-L1 adipocytes, calcein-AM fluorescence, 48 h, basal, profiling panel (AID 1163). Also: test concentration not given here. To be noted: 3T3-L1 adipocytes viability, higher = more signal.
Assay [13] can be described thus: compound effects on hepatocellular carcinoma cell viability – HepG2, calcein-AM fluorescence, 48 h, basal, profiling panel (AID 1164). Also: test concentration not given here. To be noted: higher = more signal.
A short description of assay [14]: compound effects on multiple myeloma cell viability – MM1S, calcein-AM fluorescence, 48 h, basal, profiling panel (AID 1165).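 Also: viability of MM1S multiple myeloma cells under basal unstimulated conditions; test concentration not given here.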 To be noted: higher = more signal.
The nature of assay [15]: calcein-AM signal in unstimulated myeloma cells – cell-based, calcein-AM fluorescence, 48 h, PK04 Diversity Set, profiling panel (AID 1166).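 Also: cells grown under basal conditions without added stimulus; test concentration not given here.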 The following applies: RPMI8226 myeloma viability, higher = more signal.
Assay [16] can be described thus: JC-1 mitochondrial signal, unstimulated HepG2 cells – cell-based, JC-1 fluorescence, 24 h, 100 nL compound, profiling panel (AID 1167). Also: test concentration not given here. To be noted: HepG2 mitochondrial potential, higher = more signal.
Assay [17] in a line: JC-1 mitochondrial signal, unstimulated adipocytes – cell-based, JC-1 fluorescence, 3T3-L1 adipocytes, 24 h, 100 nL compound, profiling panel (AID 1168). Also: test concentration not given here. To be noted: JC-1 mitochondrial fluorescence, higher = more signal, called active from +8 up or from −8 down.
Assay [18] is described as follows: JC-1 mitochondrial signal, unstimulated myeloma cells – cell-based, JC-1 fluorescence, RPMI8226, 24 h, 100 nL compound, profiling panel (AID 1169). Also: test concentration not given here. The following applies: JC-1 mitochondrial potential fluorescence, higher = more signal.
Assay [19] in a line: JC-1 mitochondrial signal, unstimulated MM1S myeloma – cell-based, JC-1 fluorescence, 24 h, 100 nL compound, profiling panel (AID 1170). Also: test concentration not given here. The following applies: MM1S mitochondrial potential, higher = more signal.
Assay [20] can be described thus: resazurin metabolic signal in A549 cells – cell-based, resazurin fluorescence, 24 h, PK04 Diversity Set, profiling panel (AID 1171). Also: test concentration not given here. The following applies: A549 viability, higher = more signal, called active from +8 up or from −8 down.

Calls of active or inactive are those of the source.

NADPH oxidase 5 (Homo sapiens), sequence (Q96PH1 whole entry, looked up): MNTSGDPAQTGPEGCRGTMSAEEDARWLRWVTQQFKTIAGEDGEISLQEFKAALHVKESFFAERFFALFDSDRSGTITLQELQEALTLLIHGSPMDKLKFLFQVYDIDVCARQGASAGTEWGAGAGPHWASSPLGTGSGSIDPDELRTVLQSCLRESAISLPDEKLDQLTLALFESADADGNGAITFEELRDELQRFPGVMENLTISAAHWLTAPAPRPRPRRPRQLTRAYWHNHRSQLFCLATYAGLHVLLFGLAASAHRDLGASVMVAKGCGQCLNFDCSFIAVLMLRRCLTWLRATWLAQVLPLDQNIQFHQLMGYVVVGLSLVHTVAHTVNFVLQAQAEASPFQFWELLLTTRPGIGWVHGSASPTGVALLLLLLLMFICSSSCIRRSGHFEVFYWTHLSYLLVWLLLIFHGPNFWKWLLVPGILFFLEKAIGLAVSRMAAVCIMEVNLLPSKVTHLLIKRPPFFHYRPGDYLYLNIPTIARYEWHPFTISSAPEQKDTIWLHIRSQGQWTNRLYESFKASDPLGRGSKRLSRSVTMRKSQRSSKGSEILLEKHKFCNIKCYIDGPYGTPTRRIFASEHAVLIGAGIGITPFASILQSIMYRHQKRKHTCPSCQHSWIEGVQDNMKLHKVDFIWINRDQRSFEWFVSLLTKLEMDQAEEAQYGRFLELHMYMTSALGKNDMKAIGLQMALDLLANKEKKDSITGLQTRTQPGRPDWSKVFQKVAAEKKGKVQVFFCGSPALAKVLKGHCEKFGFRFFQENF

Consider `Cc1ccc(S(=O)(=O)N[C@@H]2COC(=O)[C@@H](C)COC(=O)CC=C[C@H]2C)cc1`, for which the z-score was -0.891 (inactive) in assay [1]; 0.124 (inactive) in [3]; 0.279 (inactive) in assay [4]; -0.305 (inactive) in assay [5]; -0.113 (inactive) in assay [6]; -0.0223 in assay [7]. For the same compound, the z-score in assay [8] was -1.19 (inactive); in assay [9], -1.59 (inactive); in [10] it was -0.728; in assay [11], -0.168; in assay [12], 0.996; in assay [13], 0.617. The z-score in assay [14] was 0.0281; in assay [15] it was 0.587; in [16], 0.0622; in assay [17], -0.396 (inactive); in assay [18], 0.62; in assay [19], 0.743. In assay [20], the z-score was 0.0709 (inactive). The compound also returned a composite z-score in assay [2] of -0.103.

As to `CC(C)CON=C1C[C@@H](O)[C@@H](O)[C@@H]2[C@@H]3C(=O)N(c4cccc(Oc5ccccc5)c4)C(=O)[C@@H]3CC[C@@H]12`, the z-score in assay [1] was -0.211 (inactive); in assay [3], 2.34 (inactive); in [4], -0.696 (inactive); in assay [5] it was 1.07 (inactive); in assay [6], -1.36 (inactive); in assay [7] it was 0.6. Moreover, the z-score in assay [8] is -0.191 (inactive); in [9], 0.352 (inactive); in assay [10], -0.51; in assay [11] it was 1.52; in [12], 0.797; in assay [13] it was 0.626. The z-score in [14] was -0.779; in assay [15], 0.0135; in assay [16] it was 0.291; in [17] it was 0.411 (inactive); in [18], 0.615; in assay [19] it was -1.78. The z-score in assay [20] is -0.908 (inactive). This compound showed a composite z-score in [2] of -0.321.

For `CCOC(=O)C1=NO[C@@]2(C=C(Br)C3(OCCCO3)[C@H]3O[C@H]32)C1`, the z-score was 0.721 (inactive) in assay [1]; 0.123 (inactive) in [3]; 0.105 (inactive) in assay [4]; 0.157 (inactive) in [5]; -0.218 (inactive) in assay [6]; -0.235 in [7]. Also, the z-score in [8] was 0.925 (inactive); in assay [9] it was -0.373 (inactive); in assay [10] it was 0.43; in assay [11] it was -0.433; in [12], 0.672; in assay [13], 0.0307. For the same compound, the z-score in assay [14] was 0.777; in assay [15] it was -0.468; in assay [16], 0.448; in assay [17], 0.139 (inactive); in assay [18] it was -0.723; in [19] it was 0.308. Also, in [20], the z-score is -0.542 (inactive). The compound further had a composite z-score in [2] of 0.026.

For the compound `O=C1C[C@@H](O)[C@@H](O)[C@@H]2[C@@H]3C(=O)N(Cc4ccc5c(c4)OCO5)C(=O)[C@@H]3CC[C@H]12`, the z-score in assay [1] was -0.116 (inactive); in assay [3], 1.52 (inactive); in assay [4], 0.14 (inactive); in [5], -0.582 (inactive); in assay [6] it was 0.207 (inactive); in assay [7], -0.196. Also, the z-score is -0.148 (inactive) in assay [8]; 0.314 (inactive) in assay [9]; -0.36 in assay [10]; 0.474 in assay [11]; 1.46 in assay [12]; 0.517 in assay [13]. Further, the z-score in [14] is 0.0737; in [15], -0.0121; in [16], -0.0331; in assay [17] it was -0.221 (inactive); in assay [18], 0.522; in assay [19] it was 1.37. Also, the z-score in assay [20] is -0.0495 (inactive). The compound further yielded a composite z-score in assay [2] of -0.104.

On to `CO[C@@H]1C=CCC(=O)N2CCC[C@H]2C(=O)OC[C@@H](C)C(=O)OC[C@H]1C`, for which the z-score in assay [1] is 1.12 (inactive); in assay [3] it was 0.0026 (inactive); in assay [4], 0.155 (inactive); in [5], 0.335 (inactive); in [6], 0.181 (inactive); in [7] it was 0.467. Further, the z-score was -0.805 (inactive) in assay [8]; 0.766 (inactive) in assay [9]; 0.147 in assay [10]; 0.623 in assay [11]; 0.244 in [12]; 1.17 in [13]. Further, the z-score in assay [14] was 0.138; in assay [15], -0.267; in assay [16], 0.848; in [17], 0.00578 (inactive); in assay [18] it was -0.257; in assay [19], 0.269. Moreover, the z-score in assay [20] is 0.585 (inactive). Moreover, in assay [2], the composite z-score stood at 0.154.

In the case of `O=C(NN=C1C[C@@H](O)[C@@H](O)[C@@H]2[C@@H]3C(=O)N(C[C@@H]4CCCO4)C(=O)[C@@H]3CC[C@@H]12)OCc1ccccc1`, the z-score is 0.828 (inactive) in assay [1]; 0.423 (inactive) in assay [3]; -1.35 (inactive) in assay [4]; 0.449 (inactive) in assay [5]; -1.97 (inactive) in [6]; 2.18 in assay [7]. For the same compound, the z-score in assay [8] is -0.532 (inactive); in assay [9] it was 0.554 (inactive); in assay [10], 0.8; in [11], 0.468; in assay [12], 0.211; in assay [13], -0.293. In addition, the z-score in assay [14] was -0.745; in [15], 0.215; in [16], 0.795; in [17], 0.131 (inactive); in assay [18], 0.103; in assay [19], -0.989. In addition, the z-score in [20] is -0.451 (inactive). Further, the composite z-score in assay [2] was -0.24.

As to `CC(C)CON=C1C[C@@H](O)[C@@H](O)[C@@H]2[C@@H]3C(=O)N(C4CCCCC4)C(=O)[C@@H]3CC[C@@H]12`, the z-score was -1.24 (inactive) in assay [1]; -0.133 (inactive) in assay [3]; -0.346 (inactive) in assay [4]; -0.383 (inactive) in assay [5]; -0.0384 (inactive) in [6]; -0.354 in assay [7]. Moreover, the z-score in [8] is 1 (inactive); in assay [9], -1.59 (inactive); in assay [10], -0.143; in assay [11], -0.162; in assay [12], 0.617; in assay [13], -0.323. Further, the z-score in assay [14] was -0.34; in [15], -0.271; in [16], -1.21; in assay [17], -0.49 (inactive); in assay [18] it was -0.0174; in assay [19], 0.268. Also, in [20], the z-score is -0.048 (inactive). Also, the composite z-score in [2] is -0.0662.

Turning to `CON=CC[C@@H]1C=C[C@H](OC(C)=O)[C@@H](COC(C)=O)O1`, the z-score is -2.1 (inactive) in assay [1]; 0.0262 (inactive) in assay [3]; 0.0956 (inactive) in assay [4]; -0.833 (inactive) in [5]; 0.245 (inactive) in assay [6]; -0.841 in assay [7]. Also, the z-score in [8] is 0.0851 (inactive); in assay [9], -0.0561 (inactive); in assay [10], -0.107; in assay [11] it was 0.779; in assay [12] it was -0.221; in assay [13], -0.0589. Also, the z-score in assay [14] is -1.09; in assay [15] it was -0.0741; in [16] it was 0.308; in assay [17], -0.835 (inactive); in [18], -0.589; in assay [19] it was -0.0369. Besides, the z-score in assay [20] is -0.357 (inactive). In assay [2], this compound gave a composite z-score of 0.171.

These data come from PubChem BioAssay.
